Each structure is given as a SMILES string. The campaign covered roughly 320,000 compounds. About 55 (0.02%) were called active. Another 3% or so got no clear call; they are omitted. The list comes from a sample in which actives are over-represented; it also holds similar structures and randomly drawn compounds. Unmarked numbers belong to inactive results. Cut-off read from the data, not from the text of the source: active = potentiation above about 80%; inconclusive = between about 30% and that limit; inactive = weaker than that.

The target in this assay is Transient receptor potential cation channel subfamily V member 1 (Homo sapiens) (UniProt Q8NER1). The assay can be described thus: HTS Assay for Compounds that Act as Potentiators of the Vanilloid Receptor 1. Note: 0% is about no effect. Conditions: TRPV1-expressing cells, Fluo-8 calcium influx, capsaicin EC20 potentiation; at 8.33 µM; active compounds read high. From the text: The transient receptor potential ion channel, family V, number 1, (TRPV1) is one of the most important molecular transducers of painful stimuli and a potential target for analgesic drug development. Although recent clinical trials with orthosteric antagonists have not produced a successful drug because of a hyperthermia side effect and their tendency to block thermal noxious pain, this ion channel is undeniably well placed in the pain pathway, and the idea of blocking pain signals before they enter the CNS is an excellent concept and of proven efficacy when TRPV1 agonists are used. We propose a new approach involving allosteric modulation to impose an activity-dependent constraint within the context of inflammation and tissue damage that would alter the responsiveness of the channel in a way that an orthosteric vanilloid antagonist cannot achieve. We believe that the allosteric modulator approach has not been explored for this target. The main goal of this proposal is to identify additional, new, potent allosteric modulators of TRPV1 that can be used to investigate TRPV1 function. Our recent report provides evidence of proof of concept, but the compounds are just at the edge of utility in terms of potency. […] The question of whether they can be used as analgesic agents is complex, but if suitable compounds are identified then testing for analgesic properties will be conducted. NIH Chemical Genomics Center [NCGC] NIH Molecular Libraries Probe Centers Network [MLPCN] MLPCN Grant: MH089480-1A1 Assay Submitter (PI): Michael Iadarola, National Institute of Dental and Cranofacial Research
Sequence of Transient receptor potential cation channel subfamily V member 1 (Homo sapiens) (Q8NER1 whole entry, looked up): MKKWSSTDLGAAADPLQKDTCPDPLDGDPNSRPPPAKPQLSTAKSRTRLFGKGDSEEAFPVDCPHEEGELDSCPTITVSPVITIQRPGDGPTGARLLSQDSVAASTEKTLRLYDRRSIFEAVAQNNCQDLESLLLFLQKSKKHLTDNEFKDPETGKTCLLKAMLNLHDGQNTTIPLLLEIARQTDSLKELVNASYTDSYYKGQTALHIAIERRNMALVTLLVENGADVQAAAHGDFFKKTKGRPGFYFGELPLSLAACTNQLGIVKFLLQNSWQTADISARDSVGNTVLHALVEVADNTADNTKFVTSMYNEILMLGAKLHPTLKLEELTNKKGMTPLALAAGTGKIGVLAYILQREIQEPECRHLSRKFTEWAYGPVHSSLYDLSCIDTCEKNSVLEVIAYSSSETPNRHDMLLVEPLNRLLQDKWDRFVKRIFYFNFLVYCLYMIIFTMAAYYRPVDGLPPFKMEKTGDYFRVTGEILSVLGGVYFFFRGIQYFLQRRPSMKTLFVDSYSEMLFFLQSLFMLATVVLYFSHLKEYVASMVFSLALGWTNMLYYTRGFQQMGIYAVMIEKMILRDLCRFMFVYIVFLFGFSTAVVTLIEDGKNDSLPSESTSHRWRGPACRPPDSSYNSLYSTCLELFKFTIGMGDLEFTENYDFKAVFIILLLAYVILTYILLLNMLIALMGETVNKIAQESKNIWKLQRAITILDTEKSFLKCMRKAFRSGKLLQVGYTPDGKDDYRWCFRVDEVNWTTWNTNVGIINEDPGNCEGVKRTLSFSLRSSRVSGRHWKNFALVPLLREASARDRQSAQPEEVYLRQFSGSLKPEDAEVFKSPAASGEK
Upon TRPV1 activation in TRPV1 cells, the channel opens and extracellular cations flow through the channel into the cytosol. A calcium binding dye (Fluo-8) becomes fluorescent when bound to calcium. This dye is pre-loaded into cells and is used as a marker for calcium influx. The amount of accumulated calcium is precisely quantified using the FDSS kinetic reader and the calcium dye. For the HTS assay, freshly prepared cells are plated at a density of 2000/well in 3 ul medium in 1536-well plates and cultured overnight at 35.5C. Cells will be loaded with 1 ul of the homogeneous calcium dye (ABD Bioquest) at room temperature for 40 to 90 minutes. Plates will be loaded into the FDSS kinetic reader and a 1 sec / cycle for 10 second baseline signal will be measured. Compound library will then be added with a pintool at 23 nl and measured kinetically for 3 minutes. This portion of the read is considered the agonist portion of the screen. Following the 3 minutes of incubation, an on board pipettor will deliver 1 ul of capsaicin for a final concentration equal to the EC20. Signal will be measured kinetically for an additional 2 minutes. This portion of the read is considered the allosteric enhancer portion of the screen. The FDSS reader has a standard filter set capable of measuring calcium bound Fluo-8 (ex=480 and em=520 nm).
Take `Cc1ccn2c(=O)nc(SCC(=O)NCc3ccc4c(c3)OCO4)nc2c1`: the potentiation was -6.94%.

With `COc1ccc(S(=O)(=O)N2CCN(c3ccc(F)cc3)CC2)cc1-c1noc(C)n1`, the potentiation is -6.85%. The figure for `O=C(OCC(=O)N1CCOCC1)c1ccc2ccccc2c1` is 17.8%; for `COc1ccc(-c2nc3c(c(SCC(=O)Nc4ccc(C(=O)O)cc4)n2)Cc2ccccc2O3)cc1` it is 15.9%; for `CCN(CC)c1ccc(NC(=O)CN2C(=O)NC3(CCc4ccccc43)C2=O)cc1` (stereo not drawn) it is -5.69%. In the case of `Cc1ccc2ccc3c(c2n1)NS(=O)(=O)c1ccccc1-3`, the potentiation is 18.5%. Consider `O=C(Nc1ccc2c(c1)OCO2)C1CC1(Cl)Cl` (stereo not drawn), for which the potentiation was -2.21%.

With `CC1CCN(C(=O)COC(=O)c2cc(=O)[nH]c3ccccc23)CC1`, the potentiation was -1.92%. Consider `COc1ccc(C(=O)OCC(=O)c2cc(C)n(CC3CCCO3)c2C)cc1[N+](=O)[O-]` (stereo not drawn), for which the potentiation was 9.08%.

In the case of `COC(=O)c1cc(Oc2ccc(S(=O)(=O)N3CCOCC3)cc2[N+](=O)[O-])cc(C(=O)OC)c1`, the potentiation was 10.8%. The figure for `CCN1C(=O)C(=O)N(CC(=O)Nc2cc(C)ccc2C)C1=O` is 4.41%; for `CC(Sc1nnc(C2CC2)n1C1CC1)C(=O)Nc1ccc(C(N)=O)cc1` (stereo not drawn) it is -2.73%; for `COc1ccc(C(C[N+](=O)[O-])n2nc(C)cc2C)cc1` (stereo not drawn) it is 0.93%. As to `O=C(O)CSc1ccc(S(=O)(=O)N2CCCC2)cn1`, the potentiation was 5.08%. Regarding `Cc1ccc(C(=O)NNC(=O)c2ccc3c(c2)OCCO3)cc1`, the potentiation was 9.22%. The figure for `O=C(Nc1cccc2cccnc12)C(F)(F)F` is 13.4%; for `COc1ccc(CN2CCN(C(=O)c3cc(C4CC4)nn3-c3ccccc3)CC2)cc1F` it is 1.31%; for `COCCn1c(C)cc(C(=O)CSc2nnc(C3CC3)n2C2CC2)c1C` it is -2.92%. The value for `COc1cccc(C(=O)n2ccc(-c3cccs3)n2)c1` was -6.21%.

With `O=C(O)c1ccccc1N=N/C(=N/Nc1cc(S(=O)(=O)O)ccc1O)c1ccccc1`, the potentiation was 1.2%. The figure for `COc1ccccc1/C=C/C(=O)OCC(=O)NC1CCCCCC1` is -11.2%; for `COc1cc(C#Cc2ccc3cc(CCCO)oc(=O)c3c2)cc(OC)c1` it is 2.73%; for `CC(=O)N(CC1CCCO1)C1(C(=O)NC2CCCC2)CCCCC1` (stereo not drawn) it is -6.84%. The figure for `NS(=O)(=O)c1ccc(CNC(=O)c2cccc(S(=O)(=O)N3CCc4ccccc43)c2)cc1` is 23.8%; for `CC(=O)NCC(=O)N(Cc1ccco1)C1(C(=O)NC2CCCC2)CCCCC1` it is 85.2% (active); for `COc1ccc(-c2sc3ccc(OC)cc3c2C#Cc2ccccn2)cc1` it is -1.97%. The figure for `CCOC(=O)c1sc(=NC(=O)/C=C/c2cccs2)n(C)c1C` is -3.16%; for `Cc1ccc(-n2nc(C)c(C(=O)O)c2-n2cccc2)cc1` it is 21.9%. On to `N#Cc1ccccc1S(=O)(=O)N1CCN(Cc2c(O)ccc3ccccc23)CC1`, for which the potentiation was 0.42%.

Regarding `O=C(CSc1ccccc1)Nc1cccc(S(=O)(=O)N2CCCCC2)c1`, the potentiation was -6.03%. The figure for `COc1ccc(S(=O)(=O)N2CCOCC2)cc1NC(=O)Cc1coc2cc(C)ccc12` is 4.1%; for `N#Cc1ccc(C(=O)OCC(=O)NC(=O)NC2CCCCC2)cc1` it is 22.1%. The figure for `CCN(CC(=O)Nc1ccc(OC)cc1)C(=O)c1ccc(Cl)c(S(=O)(=O)N2CCCC2)c1` is 0.452%; for `CCOc1cc(/C=C(/C#N)c2ccc(Cl)cc2)cc(Cl)c1OCC(=O)O` it is 12.2%; for `O=C(Nc1ccccc1F)c1ccc(S(=O)(=O)N2CCCCCC2)cc1` it is -21.7%. The figure for `Cc1n[nH]c(=O)c2c(NC(=O)CSc3cc(Cl)ccc3Cl)oc(C)c12` is 13.8%; for `CC(C)Cc1nnc(NC(=O)CCNC(=O)c2ccccc2Cl)s1` it is 6.33%.

Consider `Cc1cc(NC(=O)COc2ccccc2C#N)no1`, for which the potentiation is 13.6%.

As to `O=C(COC(=O)c1ccccc1Cl)NC1CCCCCCC1`, the potentiation is -4.06%. The figure for `c1ccc2cc(CCCc3cc4ccccc4cn3)ncc2c1` is -8.54%; for `O=C(Nc1ccccn1)C1CCN(S(=O)(=O)c2ccc3c(c2)OCCO3)CC1` it is 1.92%. The figure for `Cc1cc(C(=O)COc2ccccc2Cl)c(C)n1C1CC1` is -5.33%.

On to `Cc1cc(C(=O)COc2ccc(Br)cc2F)c(C)n1C1CC1`, for which the potentiation was -6.81%. Regarding `CCN(CC(=O)Nc1c(F)cccc1F)C(=O)c1cnc(C)cn1`, the potentiation was -6.22%. The figure for `O=C(N[C@@H](Cc1c[nH]c2ccccc12)C(=O)O)OCC1c2ccccc2-c2ccccc21` is 1.56%; for `Cn1c(SCC(=O)Nc2ccc(N3CCOCC3)cc2)nnc1C(F)(F)F` it is 1.26%.

For `CN(c1ccccc1)S(=O)(=O)c1cccc(NC(=O)Cc2ccc(Cl)cc2)c1`, the potentiation was -2.65%.

On to `Cc1ccc(C(=O)Nc2ccn(C)n2)cc1`, for which the potentiation is 6.57%. The value for `Cc1ccc(NC(=S)N(CCCN2CCC(C)CC2)Cc2ccco2)cc1` was 8.22%; that for `CCOc1ccc(S(=O)(=O)N2CCCCC2)cc1NC(=O)CN1CCCC1c1cccs1` (stereo not drawn) was -19.8%; that for `Cc1ccc(-c2nn(-c3ccccc3)cc2C(=O)NC2CCC(O)CC2)cc1` (stereo not drawn) was -7.64%.

On to `COc1ccc(-c2cc3ncccc3cn2)cc1`, for which the potentiation is -0.0866%. The value for `CCC(C(=O)N1CCN(S(=O)(=O)c2sc(C(=O)O)c(C)c2C(=O)O)CC1)c1ccccc1` (stereo not drawn) was -6.07%; that for `CCN(CC(=O)Nc1c(F)cccc1F)C(=O)c1ccc(-c2ccc(C(C)=O)cc2)o1` was -3.51%; that for `COc1cccc(NC(=O)CN(C)CC(=O)c2c(N)n(Cc3ccccc3)c(=O)n(C)c2=O)c1` was 23.5%. The value for `Cc1cc(C)cc(OCC(=O)OCC(=O)NC2CCCC2)c1` was 19.9%; that for `CC(C)N(Cc1nnc(-c2ccccc2Br)o1)C(=O)c1cc(Cl)nc2ccccc12` was -18.4%; that for `O=C(NCCN1CCOCC1)c1cccc(S(=O)(=O)Nc2ccc(F)cc2)c1` was 6.45%.
